These results are taken from PubChem BioAssay (EPA / NIEHS).

Structures are written as SMILES. Calls of active or inactive are those of the source. Rule for the calls: active = hit-call score of the fitted dose curve at least 0.9, where 1 is the maximum; inactive = score below 0.9.

Chain of Heat shock factor protein 1 (Homo sapiens) (Q00613 whole entry, looked up): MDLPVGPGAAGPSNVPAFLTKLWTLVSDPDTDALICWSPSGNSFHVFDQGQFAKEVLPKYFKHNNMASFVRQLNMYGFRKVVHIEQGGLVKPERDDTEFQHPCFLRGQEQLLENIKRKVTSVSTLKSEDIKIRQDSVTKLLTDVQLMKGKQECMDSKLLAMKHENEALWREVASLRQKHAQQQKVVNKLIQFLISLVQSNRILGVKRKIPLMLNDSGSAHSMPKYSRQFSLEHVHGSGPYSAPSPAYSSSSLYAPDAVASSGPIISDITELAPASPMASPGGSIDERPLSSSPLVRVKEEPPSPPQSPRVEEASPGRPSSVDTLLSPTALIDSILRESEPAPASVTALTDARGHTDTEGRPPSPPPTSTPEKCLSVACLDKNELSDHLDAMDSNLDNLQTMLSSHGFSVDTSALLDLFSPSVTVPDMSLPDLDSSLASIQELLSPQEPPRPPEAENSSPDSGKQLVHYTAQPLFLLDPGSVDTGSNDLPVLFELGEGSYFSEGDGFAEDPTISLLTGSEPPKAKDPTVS

The target of this experiment is Heat shock factor protein 1 (Homo sapiens) (UniProt Q00613). As to the kind of experiment: ATG_HSE_CIS: Attagene CIS-FACTORIAL HepG2 Assay for human Heat Shock Transcription Factor 1 (HSE) (AID 2282953). The note with it: HepG2 HSE cis-reporter, Attagene RNA transcription; actives raise or lower the signal. The protocol:
ATG_CIS is a cell-based, multiplexed-readout assay that uses HepG2, a human liver cell line, with measurements taken at 24 hours after chemical dosing in a 24-well plate.ATG_HSE_CIS is one of 52 assay component(s) measured or calculated from the ATG_CIS assay. It is designed to make measurements of mRNA induction, a form of inducible reporter, as detected with fluorescence intensity signals by Reverse transcription polymerase chain reaction (RT-PCR) and Capillary electrophoresis technology.Data from the assay component ATG_HSE_CIS was analyzed into 1 assay endpoint. This assay endpoint, ATG_HSE_CIS, was analyzed with bidirectional fitting relative to DMSO as the negative control and baseline of activity. Using a type of inducible reporter, measures of mRNA for gain or loss-of-signal activity can be used to understand the reporter gene at the transcription factor-level as they relate to the gene HSF1. Furthermore, this assay endpoint can be referred to as a primary readout, because this assay has produced multiple assay endpoints where this one serves a reporter gene function. To generalize the intended target to other relatable targets, this assay endpoint is annotated to the dna binding intended target family, where the subfamily is heat shock protein.
Human liver HepG2 cells are transiently transfected with multiple reporter transcription units (MRTUs) in 6-well plates using FuGene 6 reagent (Roche; 3 ml FuGene/1 mg DNA). The MRTU constructs are regulated by a cis-regulating element (promoter). […] A major difference between the CIS and TRANS system is that in CIS activities of endogenous TFs are measured, whereas the TRANS assay evaluates changes in activities of exogenous, chimeric NR-Gal4 proteins. […] At the end of 24 hour incubation, total RNA was isolated using TriZol reagent (Invitrogen). The isolated RNA is then reverse-transcribed using oligo(dT) primer and Mo-MLV reverse transcriptase (Invitrogen) with DNAse I (Ambion) treatment for 30 min. The one-tenth of the produced cDNA was amplified by PCR using Taq DNA polymerase (Invitrogen) and two reporter sequence-specific primers. The PCR products were fluorescently labeled by primer extension with 6-arboxyfluorescein (6-FAM) 5'-labeled reporter sequence-specific primer (2 min at 95 C, 20 s at 68 C and 10 min at 72 C) and these products were digested with 5U of HpaI (New England Biolabs) for 2h at 37 C. The fragments were purified using Qiaquick PCR columns (Qiagen), analyzed on an ABI 3130xL genetic analyzer (Applied Biosystems) with peak positions identified by using a set of X-rhodamine (ROX)-labeled MapMarker1000 molecular weight standards (BioVentures). The raw capillary electrophoresis data was processed using Attagraph software (Attagene).
As to `O=C1c2ccccc2C(=O)c2cc(S(=O)(=O)O)ccc21`, the outcome was inactive.

Take `Clc1cccnc1`: the call was inactive.

`C=CCCCCCCCCO`: the outcome was inactive.

For `CCOC(=O)[C@H](O)[C@@H](O)C(=O)OCC`, the outcome was inactive.

On to `CCCCCC(=O)OCC`, for which the compound was classed as inactive.

As to `CCCCCCOc1ccc(N)cc1`, the result was inactive.

As to `C=C(C)C1CC=C(C)CC1` (stereo not given), the compound was classed as inactive.

Regarding `CC(c1cc(C(C)(C)C)cc(C(C)(C)C)c1O)c1cc(C(C)(C)C)cc(C(C)(C)C)c1O`, the compound was classed as inactive.

On to `CC(C)(C)C1CCC(=O)CC1`, for which the AC50 is 156 µM (active).

`Nc1ccnc(=O)[nH]1`: the outcome was inactive.

As for `O=S(=O)(O)c1ccc(Nc2nc(Nc3ccc(C=Cc4ccc(Nc5nc(Nc6ccc(S(=O)(=O)O)cc6)nc(N(CCO)CCO)n5)cc4S(=O)(=O)O)c(S(=O)(=O)O)c3)nc(N(CCO)CCO)n2)cc1`, the call was inactive.

With `CCOC(=O)OC(=O)OCC`, the outcome was inactive.

Take `CC(C)(C)N`: the compound was called inactive.

As to `CCCC/C=C/C=C\C=O`, the AC50 was 157 µM (active).

With `CCC(C)(O)CCCC(C)C` (stereo not given), the outcome was inactive.

Take `Oc1c(Cl)cc(Cl)c(Cl)c1Cl`: the outcome was inactive.

As for `C=CCCCCCCCCC=O`, the compound was classed as inactive.

`Nc1ccc(C(=O)OCCCOC(=O)c2ccc(N)cc2)cc1`: the compound was classed as inactive.

Regarding `Cc1c(O)cccc1O`, the call was inactive.

With `C=C[Si](OCCOC)(OCCOC)OCCOC`, the outcome was inactive.

For the compound `NNS(=O)(=O)c1ccc(Oc2ccc(S(=O)(=O)NN)cc2)cc1`, the call was inactive.

Regarding `CCCCc1ccc(Cl)cc1`, the result was inactive.

On to `O=C(O)CC(C(=O)O)S(=O)(=O)O` (stereo not given), for which the outcome was inactive.

With `Oc1ccc(-c2ccccc2)c(Cl)c1`, the outcome was inactive.

Consider `CCCCCCO`, for which the call was inactive.

In the case of `Nc1ncnc2nc[nH]c12`, the outcome was inactive.

For `Cc1c[nH]c(=O)[nH]c1=O`, the compound was called inactive.

For `CCCCCCCCCCCCC`, the result was inactive.

For the compound `CC(C)(CO)C(O)C(=O)NCCCO` (stereo not given), the compound was called inactive.

`CC(C)CCCCCOC(=O)CS`: the result was inactive.

Turning to `CCCSSCCC`, the call was inactive.

For the compound `CC1=CP(=O)(c2ccccc2)CC1` (stereo not given), the compound was classed as inactive.

For the compound `C=CCCCCCCCCOC(C)=O`, the call was inactive.

For `CCCCC1CCC(=O)O1` (stereo not given), the compound was called inactive.

As to `CC(=O)OC1CCCCC1`, the compound was classed as inactive.

`CCOC(=O)CC(=O)c1ccccc1`: the compound was called inactive.

Regarding `CCCC1CCCC(=O)O1` (stereo not given), the outcome was inactive.

Take `CCOC(=O)c1ccc(C)cc1`: the call was inactive.

Consider `CC(C)(CO)COC(=O)C(C)(C)CO`, for which the compound was called inactive.

As for `Cn1cccc1`, the compound was called inactive.

What is called AC50 is the concentration at which the activity in the assay is half-maximal.
